# PubChem BioAssay AID485364 (National Center for Advancing Translational Sciences (NCATS), 2010)
# Values joined by “and” are separate entries in the source; they are usually repeats but may differ in a detail not shown here. Equal entries are not always repeated. The whole screen tested about 360,000 compounds, of which about 11,000 (3.1%) were called active. Another 4% or so got no clear call; they are omitted. Calls come from the whole dose curve; as a rule, active = well fitted inhibition curve with a large enough effect; inconclusive = small, poorly fitted or top-dose-only effect; inactive = no such curve, though single readings can be large or run the other way. Shown is part of a subset that was picked to be rich in actives. A structure can be active in one record and inactive in another.
# Biological target: Schistosoma mansoni thioredoxin glutathione reductase (TGR) (UniProt Q962Y6)
# Experiment: qHTS Assay for the Inhibitors of Schistosoma Mansoni Peroxiredoxins; note: nearly all actives have a fitted effect of over 60% in size
# Settings: purified TGR, DTNB reduction, TNB absorbance 405 nm; series mostly up to 114 µM; activity change, negative = inhibition: at the top concentration
# Procedure, shortened: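 Kinetic colorimetric format: TGR-catalysed, NADPH-driven DTNB reduction monitored via TNB absorbance. Enzyme dispensed at 20 nM; compound exposure 15 min at room temperature before reaction start.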
# % is set by controls: 0 for no effect and ±100 for the full control effect; potency is the fitted concentration of half-maximal effect.
Compound,"activity change, negative = inhibition",Potency
COC(=O)c1nc(NC(=O)c2ccc(F)cc2)n[nH]1,–,28.2 µM (active)
COc1ccc(C(=O)Nc2ccc(F)cc2F)cc1,6.18% (inactive),–
O=C(CC1N=C2c3ccccc3N=C(SCc3ccc(F)cc3)N2C1=O)NCc1cccs1 (stereo not drawn),-1.39% (inactive),–
CCc1ccc(Nc2nn3c(=O)c4cc5c(cc4nc3s2)OCO5)cc1,-4.94% (inactive),–
O=C(c1cnn(-c2ccc(F)cc2)c1-n1cccc1)N1CCN(c2ccc(F)cc2)CC1,1.41% (inactive),–
CC(NC(=O)CSc1nc2c(cc1C#N)CN(C)CC2)c1ccccc1 (stereo not drawn),0% (inactive),–
COc1cccc(/C=C2\SC(=N)N(c3ccc(F)cc3)C2=O)c1,3.46% (inactive),–
Cc1cccc2nc(-c3ccc(Cl)s3)c(Nc3ccc4c(c3)OCCO4)n12,2.96% (inactive),–
O=c1c2ccccc2oc2nc(C3CCCCC3)n(Cc3ccco3)c(=O)c12,-23.6% (inactive),–
Cc1ccccc1-c1nc(CS(=O)(=O)CC(=O)NC(C)c2ccccc2)c(C)o1 (stereo not drawn),–,inactive and 39.8 µM (active)
CCOc1ccc(C(=O)c2cn(Cc3ccccc3OC)c3ccc(F)cc3c2=O)cc1,1.39% (inactive),–
CCOC(=O)c1cnc(COc2ccccc2Cl)[nH]c1=O,9.04% (inactive),–
COc1ccc(CC(=O)Nc2nnc3n2CCS3)cc1OC,-0.169% (inactive),–
CC(OC(=O)c1ccc2noc(-c3ccccc3)c2c1)C(N)=O (stereo not drawn),–,35.5 µM (active)
Cc1ccc(C(=O)N/C(=C\c2ccco2)C(=O)NC2CCS(=O)(=O)C2)cc1 (stereo not drawn),–,31.6 µM (active)
Cc1nc(N2CCOCC2)c2c(C(=O)NCc3cccc(Cl)c3)c(C)oc2n1,4.57% (inactive),–
Cc1ccc(C)c(NC(=O)C2CCCN(S(=O)(=O)c3cn(C)cn3)C2)c1 (stereo not drawn),4.47% (inactive),–
COc1ccc(-c2c(C)c3ccc(O)c(CN4CCN(C)CC4)c3oc2=O)cc1OC,-9.47% (inactive),–
COc1cccc(C(=O)NC2=NC(c3ccc(N(C)C)cc3)CC(=O)N2)c1 (stereo not drawn),0.667% (inactive),–
O=C(NCC1CCCO1)/C(=C\c1ccco1)NC(=O)c1ccccc1 (stereo not drawn),-35.4% (inactive),–
CN(Cc1ccccc1)C(=O)c1cn(C)c2ccc(S(=O)(=O)N(C)C3CCCCC3)cc2c1=O,-3.46% (inactive),–
Cc1ccc(C)n1-c1nnc(N2CCC(C(=O)NCc3ccccc3Cl)CC2)s1,-21.1% (inactive),–
Cc1[nH][nH]c(=O)c1C(c1ccc(-c2ccc(Cl)cc2)o1)c1c(C)[nH][nH]c1=O,–,25.1 µM (active)
Cc1cccc(N2CCN(C(=O)c3ccc4c(c3)CCN4S(=O)(=O)c3ccccc3)CC2)c1C,4.82% (inactive),–
COc1ccccc1CNC(=O)CS(=O)(=O)c1cccc2nsnc12,-0.613% (inactive),–

Compound,"activity change, negative = inhibition",Potency
CN(c1ccccc1)S(=O)(=O)c1ccc(Cl)c(C(=O)OCC(N)=O)c1,6.88% (inactive),–
COc1ccc(S(=O)(=O)Nc2cc3c(C(=O)OC(C)C)c(C)oc3c3ccccc23)cc1,7.76% (inactive),–
Cc1cccc(CS(=O)(=O)c2ncc(Cl)c(C(=O)Nc3ccc(F)cc3)n2)c1,–,7.08 µM (active)
CC(=O)Nc1ccc(NC(=O)CCCNC(=O)c2ccc(Cl)cc2)cc1,-3.03% (inactive),–
Cc1ccc(Nc2nc3ccccc3nc2-n2nc(C)cc2C)c(Cl)c1,1.74% (inactive),–
CC(=O)c1ccc(NC(=O)COc2ccccc2-c2nc(-c3ccccc3)no2)cc1,-3.59% (inactive),–
CCOC(=O)c1oc2c(CN3CCN(CCO)CC3)c(O)c(CC)cc2c(=O)c1-c1nc2ccccc2s1,-26.4% (inactive),–
Cc1ccc2c(=O)c(C(=O)c3cccc(Cl)c3)cn(CC(=O)NCc3ccccc3)c2n1,5.5% (inactive),–
COc1cccc(-c2nc(CS(=O)(=O)CC(=O)N3CCN(c4cc(C)ccc4C)CC3)c(C)o2)c1,-0.431% (inactive),–
CCc1ccc(S(=O)(=O)c2nnn3c2nc(NCc2ccccc2OC)c2cc(Cl)ccc23)cc1,8.14% (inactive),–
O=C(c1ccc(C(F)(F)F)cc1)N1CCC(c2nc(-c3ccc(S(=O)(=O)N4CCCC4)cc3)no2)CC1,-0.916% (inactive),–
COc1cccc(OCC(=O)NNC(=O)c2cnccn2)c1,3.38% (inactive),–
C=CCn1c(SCc2csc(C)n2)nc2scc(-c3ccc(C)o3)c2c1=O,–,7.94 µM (active)
Cc1ccc(S(=O)(=O)c2nc(-c3cccs3)oc2NCc2cccnc2)cc1,-2.01% (inactive),–
COc1ccc(-c2onc3ccc(C(C)=O)cc23)cc1,-31.4% (inactive),–
CCOC(=O)c1ccc(CN(Cc2ccccc2)S(=O)(=O)c2ccc(Cl)cc2)cc1,7.42% (inactive),–
COc1ccc(-c2[nH]nc3c2C(c2ccncc2)C(C#N)=C(N)O3)cc1 (stereo not drawn),-12.7% (inactive),–
COC(=O)c1nc(NC(=O)c2ccc(Cl)cc2)n[nH]1,–,39.8 µM (active)
Cn1c(SCC(=O)c2cccs2)nnc1-c1ccco1,–,44.7 µM (active)
CCOC(=O)C1(Cc2ccccc2C)CCCN(S(C)(=O)=O)C1 (stereo not drawn),4.13% (inactive),–
Cc1ccc(Nc2c(-c3ccc(Cl)cc3)nc3sccn23)c(C)c1,12.8% (inactive),–
Cc1oc2ccc(O)c(CN3CCC(C)CC3)c2c1C(=O)Nc1ccccc1,6.52% (inactive),–
COC(=O)c1ccc(CN2CCN(CCCc3ccccc3)C(CCO)C2)cc1 (stereo not drawn),-13.6% (inactive),–
O=C1NC(=O)N(c2ccccc2)C(=O)/C1=C/c1ccc([N+](=O)[O-])s1,–,5.62 µM (active)
COc1ccccc1C(=O)N/C(=C/c1ccc2c(c1)OCO2)C(=O)Nc1cccc(C(=O)O)c1,6.54% (inactive),–

Compound,"activity change, negative = inhibition",Potency
Cc1oc(-c2ccccc2F)nc1CS(=O)(=O)CC(=O)NCCCN(C)C1CCCCC1,3.21% (inactive),–
CCOc1ccc(CNC(=O)C2CCCN(S(=O)(=O)N(CC)c3ccc(OCC)cc3)C2)cc1 (stereo not drawn),-9.5% (inactive),–
CCOc1ccc(OCC)c(NC(=O)CN(c2ccc(C)cc2)S(=O)(=O)c2c(C)n[nH]c2C)c1,10.6% (inactive),–
CCOc1ccc(C(=O)c2cn(Cc3ccc(F)cc3)c3ccc(F)cc3c2=O)cc1,-1.64% (inactive),–
COc1cc2nc(SCC(=O)Nc3ccccc3F)n3nc(-c4ccccc4)nc3c2cc1OC,-0.478% (inactive),–
c1ccc(-c2nccc(-c3ccc(-n4cnc5ccccc54)cc3)n2)nc1,3.5% (inactive),–
CCOC(=O)N1CCN(C(c2cccnc2)c2ccc3cccnc3c2O)CC1 (stereo not drawn),–,0.316 µM (active)
Cc1oc2ccc(O)c(CN3CCOCC3)c2c1C(=O)Nc1cccc(Cl)c1C,1.69% (inactive),–
CC(CNC(=O)c1nnc(Cc2cccc(F)c2)o1)c1ccccc1 (stereo not drawn),2.57% (inactive),–
COc1ccccc1N1CCN(S(=O)(=O)CCNC(=O)COc2ccc(F)cc2)CC1,-2.42% (inactive),–
COc1cc(NC(=O)c2cc(C3CC3)nc3c2c(C)nn3-c2ccccc2)cc(OC)c1,9.3% (inactive),–
CCOC(=O)c1c(-c2ccccc2)oc2ccc(OCC(=O)NN)cc12,-0.0748% (inactive),–
CCn1c(SCC(=O)Nc2nccs2)nnc1-c1ccco1,-7.64% (inactive),–
COc1ccccc1N1CCN(c2ccc(=O)n(CC(=O)NCc3ccc(OC(C)C)cc3)n2)CC1,-0.678% (inactive),–
O=C(CCn1ccc2cc(S(=O)(=O)N3CCCC3)ccc21)NCc1cccc(Cl)c1,-5.15% (inactive),–
Cc1nc2nc(SCC(=O)N(Cc3ccccc3)C(C)C)nn2c(C)c1Cc1ccccc1Cl,-0.675% (inactive),–
COc1c(O)cc2oc(-c3ccc(O)c(O)c3)cc(=O)c2c1O,–,39.8 µM (active)
Cc1cccn2c(=O)c3cc(C(=O)NC(C)c4ccccc4)c(=N)n(CCCO)c3nc12 (stereo not drawn),13.1% (inactive),–
COc1ccc(-c2nc3c4ccccc4n(CC(=O)Nc4ccc(C(C)=O)cc4)c(=O)n3n2)cc1,13.4% (inactive),–
CCCN1CN=C(NS(=O)(=O)c2ccc(NC(C)=O)cc2)NC1,5.57% (inactive),–
COc1cccc(N2C(=O)NC(=O)/C(=C\c3ccc([N+](=O)[O-])s3)C2=O)c1,–,8.91 µM (active)
Cc1cc(OCC(=O)Nc2ncn[nH]2)c(C)c(C)c1Br,5.33% (inactive),–
COc1ccc(Cl)cc1NC(=O)CSc1nc(-c2cccs2)cc(C(F)(F)F)n1,-0.774% (inactive),–
COc1ccc(OCC(=O)OCCN(C)C)cc1,-8.28% (inactive),–
Cc1ccc(N2CC(c3nnc(Cc4ccccc4Cl)o3)CC2=O)cc1 (stereo not drawn),12% (inactive),–

Compound,"activity change, negative = inhibition",Potency
Cc1oc2ncnc(N3CCOCC3)c2c1C(=O)NCCc1ccccc1,0.044% (inactive),–
COc1cc(C(=O)NC(=S)NCc2ccco2)cc(OC)c1OC,3.26% (inactive),–
CCNC(=O)Cn1nc(C)n2c(cc3c(OC)cccc32)c1=O,1.79% (inactive),–
CCOC(=O)C1(Cc2ccccc2C)CCCN(C(=O)c2ccc(COC)o2)C1 (stereo not drawn),–,15.8 µM (active)
Cc1cc(NS(=O)(=O)c2ccc(NC(=O)c3ccccc3C)cc2)nc(C)n1,2.95% (inactive),–
COc1ccc(Cl)cc1C(=O)NNC(=S)NC(=O)/C=C/c1ccco1,-28.9% (inactive),–
COc1ccc(NC(=S)Nc2ccccc2Cl)cn1,–,20 µM (active)
CCOC(=O)Nc1ccc2c(c1)N(C(=O)CCN1CCN(CCO)CC1)c1ccccc1CC2,-11.7% (inactive),–
Cc1ccc(CNC(=O)CCCNC(=O)c2ccc(Cl)cc2)n1C,–,25.1 µM (active)
CCO[C@H]1OC(C(=O)NCc2ccccc2)=C[C@@H](c2coc3ccccc3c2=O)[C@@H]1CCCO,-1.2% (inactive),–
Cc1cccc(-n2ncc(C(=O)N3CCc4ccccc4C3)c2C2CCN(C(=O)OC(C)(C)C)CC2)c1,-1.72% (inactive),–
O=C(O)c1ccc(CSc2nc3cccnc3n2Cc2cccc(F)c2)cc1,9.94% (inactive),–
COc1ccc(OCCCn2c(C3CC(=O)N(c4ccc(F)cc4)C3)nc3ccccc32)cc1 (stereo not drawn),-0.0863% (inactive),–
CCOC(=O)Nc1ccc2c(c1)N(C(=O)CCCl)c1ccccc1[S@]2=O,–,14.1 µM (active)
O=C(O)CCS(=O)(=O)c1ccc(-c2ccccc2)cc1,-10.8% (inactive),–
CCOC(=O)c1ccc(-c2ccc(/C=C(\C#N)C(=O)Nc3ccc(C)cc3)o2)cc1,7.23% (inactive),–
Cc1cc(NC(=O)Nc2ccccc2[N+](=O)[O-])no1,12.6% (inactive),–
Cc1ccc(OCC(=O)Nc2ccccc2C(=O)NC2CC2)cc1,-0.415% (inactive),–
O=C(CSc1nnc(-c2cccnc2)n1Cc1ccco1)c1ccc(Cl)c(Cl)c1,–,22.4 µM (active)
O=C(CSCc1cnn(-c2ccccc2)c1-n1cccc1)NCc1ccc(Cl)cc1,-13.6% (inactive),–
COc1ccc(-n2c(C)nc3c(cnn3-c3ccc(F)cc3)c2=O)cc1,7.03% (inactive),–
Cc1ccc(S(=O)(=O)CC(=O)NC(C)c2ccccc2)cc1 (stereo not drawn),0% (inactive),–
COc1ccc(CNc2nc(-c3ccc(Cl)cc3)nn2C(=O)c2ccccc2)cc1,2.53% (inactive),–
